Screening results deposited in PubChem BioAssay by National Center for Advancing Translational Sciences (NCATS).
A selection: hits, their analogues and other compounds. The true share with any hit is near 19%.
KB-3-1 cytotox – kills parental KB-3-1 adenocarcinoma cells | AID 1347075 | Potency, µM (series often up to 46.1 µM), most hits filed as cytotoxic | 400,000 compounds, 1.4% hits | KB-3-1 viability, CellTiter-Glo ATP luminescence, 72 h; also: nearly all actives have a fitted effect of over 60% in size
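Multi-concentration cytotoxicity screen in KB-3-1 cells grown in DMEM lacking phenol red with 10% FBS. After 72 h at 37 °C with compound, ATP-dependent luminescence was recorded.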
HT1080NT lethal – kills 2HG-producing HT-1080-NT fibrosarcoma cells; Potency, µM (doses to about 46.1 µM), actives largely listed as cytotoxic; 360,000 compounds, 1.6% hits; HT-1080-NT fibrosarcoma viability, CellTiter-Glo ATP luminescence, 48 h; AID 686970;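 also: NT is the 2HG producing partner of a matched IDH1 knockdown line; nearly all actives have a fitted effect of over 55% in size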
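Viability by CellTiter-Glo luminescence after 48 h compound exposure at 37C of HT-1080-NT cells (750/well, RPMI, 5% FBS). % activity scaled between DMSO wells and medium-only wells, then curve-fitted and categorized by curve class.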
DT40 TDP1 CPT – growth inhibition of DT40 Tdp1-/-;hTDP1 cells with camptothecin (screen for TDP1 inhibitors). 420,000 compounds, 12% hits. chicken DT40 Tdp1-/-;hTDP1 cells + 20 nM CPT, ATP luminescence, 48 h. Potency, µM (titrated, usually from 46.2 µM), hits mostly inhibitors; also: nearly all actives have a fitted effect of over 55% in size
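Chicken DT40 Tdp1-/- cells stably complemented with human TDP1 were seeded at 400 cells/well in medium containing 20 nM camptothecin, exposed to pin-transferred compounds, and grown at 37 °C for at least 48 hr. Viability was read as ATP luminescence.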
TDP1 cell noCPT – qHTS for Inhibitors of human tyrosyl-DNA phosphodiesterase 1 (TDP1): qHTS in cells in absence of CPT. 420,000 compounds, 15% hits. DT40 Tdp1-/- hTDP1 cells, no CPT, ATP luminescence, 48 h. Potency, µM (highest dose often 46.2 µM), usual class: inhibitors. AID 686978, 2013; also: nearly all actives have a fitted effect of over 55% in size
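Cells were dispensed at 400 per well, compounds added by pin tool, plates incubated ≥48 hr at 37 °C, then CellTiter-Glo added for 30 min at room temperature before luminescence reading. Line: DT40 Tdp1-/- complemented with hTDP1; camptothecin omitted.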
KB-V1 cytotox – kills drug-selected multidrug resistant KB-V1 cells; KB-V1 MDR cells viability, CellTiter-Glo, 72 h; Potency, µM (series often up to 46.1 µM), most hits filed as cytotoxic; 400,000 compounds, 3.4% hits; AID 1347076; also: nearly all actives have a fitted effect of over 60% in size
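KB-V1 cells (P-gp-expressing MDR subline of KB-3-1) in phenol-red-free DMEM with 10% FBS were exposed to library compounds over a concentration series for 72 h at 37 degrees C. Viability read by CellTiter-Glo luminescence; concentration-effect curves fitted after normalization.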
HT1080 IDH1KD tx – kills HT-1080 cells with IDH1 knockdown | HT-1080 IDH1 knockdown viability, ATP luminescence, 48 h | Potency, µM (doses to about 46.1 µM), actives largely listed as cytotoxic | 360,000 compounds, 2% hits
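Using the IDH1-knockdown HT-1080 line run in the same batch and compound series as the NT line, viability after 48 h at 37 °C was determined by CellTiter-Glo luminescence and expressed as % activity.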
Hits are given with their value; [ ] = dose if it differs, or a comment. Calls follow the shape of the dose curve; as a rule, active = well fitted curve in the direction sought with a large enough effect; inconclusive = small, poorly fitted or top-dose-only effect, or another doubt; inactive = no such curve, though single readings can be large; an effect the other way counts as inactive or inconclusive.

Results for CCOc1ccc(N(CCC#N)S(=O)(=O)c2ccc(OC)cc2)cc1 ?
KB-3-1 cytotox: inconclusive; HT1080NT lethal: inconclusive; DT40 TDP1 CPT: inconclusive; TDP1 cell noCPT: inconclusive; KB-V1 cytotox: 21µM; HT1080 IDH1KD tx: inconclusive

Results for COc1cccc(Cc2nc3ccccc3nc2SCC(=O)N2CCCc3ccccc32)c1 ?
KB-3-1 cytotox: inactive; DT40 TDP1 CPT: 18.4µM; TDP1 cell noCPT: inconclusive; KB-V1 cytotox: inactive

How did NC(=S)NN=C1c2cc(OCCN3CCOCC3)ccc2-c2ccc(OCCN3CCOCC3)cc21 do in these assays?
KB-3-1 cytotox: 23µM; HT1080NT lethal: inconclusive; DT40 TDP1 CPT: 16µM; TDP1 cell noCPT: 16µM; KB-V1 cytotox: inconclusive; HT1080 IDH1KD tx: inconclusive

What do the screens show for `N#C/C(=C(/O)c1ccco1)c1nc2ccccc2s1`?
KB-3-1 cytotox: inconclusive; HT1080NT lethal: inconclusive; DT40 TDP1 CPT: inconclusive; TDP1 cell noCPT: 15µM; KB-V1 cytotox: inconclusive; HT1080 IDH1KD tx: inconclusive

What do the screens show for `O=C(N[C@@H](Cc1ccccc1)C(=O)N[C@@H](Cc1ccccc1)C(=O)O)OCc1ccccc1`?
KB-3-1 cytotox: inactive; HT1080NT lethal: inactive; DT40 TDP1 CPT: inactive; TDP1 cell noCPT: inactive; KB-V1 cytotox: inactive; HT1080 IDH1KD tx: inactive

How did C=CCOc1ccc(CN(C)CC(=O)Nc2ccccc2[N+](=O)[O-])cc1 do in these assays?
KB-3-1 cytotox: inactive; HT1080NT lethal: inactive; DT40 TDP1 CPT: inconclusive; TDP1 cell noCPT: 21µM; KB-V1 cytotox: inconclusive; HT1080 IDH1KD tx: inactive

What do the screens show for `O=C(COc1ccccc1[N+](=O)[O-])N1CCC(c2nc3ccccc3o2)CC1`?
DT40 TDP1 CPT: inconclusive; TDP1 cell noCPT: 18µM

How did CC(=O)Nc1ccccc1-c1nc(CNC(=O)c2cc(C)ccc2C)c(C)o1 do in these assays?
DT40 TDP1 CPT: inactive[9.04 µM]; TDP1 cell noCPT: inactive

How did Cc1cccc(NC(=O)CSc2nnc(NC(=O)C3CC3)s2)c1C do in these assays?
KB-3-1 cytotox: inactive; HT1080NT lethal: inactive; DT40 TDP1 CPT: inactive; TDP1 cell noCPT: inactive; KB-V1 cytotox: inactive; HT1080 IDH1KD tx: inactive

Results for Cc1cc(C)cc(NC(=O)CCc2c(C)nc3c4cccnc4nn3c2C)c1 ?
KB-3-1 cytotox: inactive; DT40 TDP1 CPT: inactive; TDP1 cell noCPT: 18.4µM; KB-V1 cytotox: inactive

Results for CCOc1ccc(C(=O)Nc2ccc3oc(-c4cccnc4)nc3c2)cc1 ?
KB-3-1 cytotox: inactive; DT40 TDP1 CPT: inactive; TDP1 cell noCPT: inactive; KB-V1 cytotox: inactive

How did COC(=O)Cc1[nH]n(-c2ccccc2)c(=O)c1C=Nc1ccc(C)cc1 do in these assays?
KB-3-1 cytotox: inactive; HT1080NT lethal: inactive; DT40 TDP1 CPT: inactive; TDP1 cell noCPT: inactive; KB-V1 cytotox: inactive; HT1080 IDH1KD tx: inactive

How did CC(C)c1ccc(NC(=O)Nc2nc(C(N)c3ccccc3)cs2)cc1 (centres undefined) do in these assays?
KB-3-1 cytotox: inconclusive; HT1080NT lethal: inconclusive; DT40 TDP1 CPT: inconclusive; TDP1 cell noCPT: 23µM; KB-V1 cytotox: inconclusive; HT1080 IDH1KD tx: inconclusive

What do the screens show for `Cn1c(-c2ccc(F)cc2)cnc1NCc1ccc(F)cc1F`?
KB-3-1 cytotox: inactive; HT1080NT lethal: inactive; DT40 TDP1 CPT: inactive; TDP1 cell noCPT: inconclusive; KB-V1 cytotox: inactive; HT1080 IDH1KD tx: inactive

Results for CC(C)Sc1nc2sc(-c3ccccc3)cc2c(=O)n1N ?
KB-3-1 cytotox: inactive; HT1080NT lethal: inconclusive; DT40 TDP1 CPT: inactive; TDP1 cell noCPT: inactive; KB-V1 cytotox: inactive; HT1080 IDH1KD tx: inactive

Results for COCCCC1CCN(C(=O)CCc2nnc(CCCCc3ccccc3)o2)CC1 ?
KB-3-1 cytotox: inactive; HT1080NT lethal: inactive; DT40 TDP1 CPT: inconclusive; TDP1 cell noCPT: 14.6µM; KB-V1 cytotox: inactive; HT1080 IDH1KD tx: inactive

Results for COc1ccc(-n2c(CCc3ccccc3)nnc2SCC(=O)NCc2ccccc2)cc1 ?
KB-3-1 cytotox: inactive; HT1080NT lethal: inactive; DT40 TDP1 CPT: inconclusive; TDP1 cell noCPT: inconclusive; KB-V1 cytotox: inactive; HT1080 IDH1KD tx: inactive

How did Cc1oc(-c2cccc(Cl)c2)nc1CN1CCCC(C(=O)NCc2ccco2)C1 (centres undefined) do in these assays?
KB-3-1 cytotox: inactive; HT1080NT lethal: inactive; DT40 TDP1 CPT: inconclusive; TDP1 cell noCPT: inconclusive; KB-V1 cytotox: inactive; HT1080 IDH1KD tx: inactive
